Reference: PubChem BioAssay (NCI)
About 83,000 compounds went through this panel and 20% of them were active in at least one assay; those are over-represented in the sample as a whole.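 Growth was measured after 48 h exposure to one concentration of compound in 96-well plates. Values under 10 count as active.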 Unmarked numbers belong to inactive results. Activity calls are given as the source filed them.

What was measured:
Assay in all cases: NCI-60 one-dose screen, 48 h (100 = growth as untreated, 0 = no growth, -100 = all killed)
Settings in all cases: 10 µM unless noted
BT-549 breast = system: BT-549 breast
MDA-MB-435 melanoma = system: MDA-MB-435 melanoma
SW-620 colon = system: SW-620 colon
MCF7 breast = system: MCF7 breast
HCT-116 colon = system: HCT-116 colon
HCC-2998 colon = system: HCC-2998 colon
KM12 colon = system: KM12 colon

SMILES | growth (BT-549 breast) | growth (MDA-MB-435 melanoma) | growth (SW-620 colon) | growth (MCF7 breast) | growth (HCT-116 colon) | growth (HCC-2998 colon) | growth (KM12 colon)
COc1ccc2nc(-c3ccc(Cl)cc3)cc(-c3nnc(SC/C(=N/O)c4ccccc4)o3)c2c1 | 46.8% | 47% | 26.5% | 19.9% | 3.9% (active) | 84% | 58.1%
CCC1S/C(=N\N=C(/C)c2ccc[nH]2)N(c2ccccc2)C1=O (stereo not drawn) | 126% | 104% | 92.8% | 117% | 91.6% | 104% | 112%
COc1ccc2c(c1)C1(C(=O)N2)C(C#N)=C(c2ccccc2)Nc2c1c(-c1ccccc1)nn2-c1ccccc1 (stereo not drawn) | 84.5% | 55.3% | 8.54% (active) | 18.1% | 4.04% (active) | 58.1% | 39.7%
Cc1cccc(NC(=O)c2sc3nc4c(cc3c2N)CN(Cc2ccccc2)CC4)c1C | 54% | -25.2% (active) | 24.3% | 22.4% | 29.2% | 55.8% | 25.7%
C=C1C(=O)O[C@H]2[C@H]1CC/C(COC(=O)NCC(=O)Nc1ccc(OC)c(C(N)=O)c1O)=C\CC[C@@]1(C)O[C@@H]21 | 47.4% | 56.3% | 10.6% | 18.6% | 36% | 102% | 92.8%
C/C(=C\c1cnc(C)s1)[C@@H]1C[C@@H]2O[C@@H]2CCC[C@H](C)[C@H](O)[C@@H](C)C(=O)C(C)(C)[C@@H](O)CC(=O)O1 | 39.4% | 4.21% (active) | 34.8% | 17.1% | 18.4% | 18.6% | 24.6%
COc1ccc([C@H]2[C@@H](F)C(=O)N2c2cc(OC)c(OC)c(OC)c2)cc1F | 15.3% | 0.354% (active) | 28.7% | 12.8% | 5.59% (active) | 32.9% | 10.7%
O=C(CN1N=C(c2ccc(F)cc2)CCC1=O)Nc1nc2ccccc2s1 | -71.2% (active) | 99.9% | 57.8% | 87.4% | 70.7% | 95.7% | 45.1%
C=C1C(=O)O[C@H]2[C@H]1CC/C(COC(=O)CCC(=O)OC/C1=C/CC[C@@]3(C)O[C@H]3[C@H]3OC(=O)C(=C)[C@@H]3CC1)=C\CC[C@@]1(C)O[C@@H]21 | 67.1% | 44.5% | 5.48% (active) | 12% | -43% (active) | 93.8% | 85%
CCOC(=O)c1ccc(Nc2ncnc3ccc(NC(=O)c4ccccc4)cc23)cc1 | 86.5% | 91.1% | 96% | 75.7% | 91.4% | 97.3% | 75.2%
CCSc1nc(Cl)c(C#N)c(-c2ccc(F)cc2)n1 | 103% | 91.8% | 93.3% | 85.1% | 91.8% | 102% | 97.9%
Nc1ccc(C2=NN(C(=O)c3cc(-c4ccc(Cl)cc4)nc4ccccc34)C(c3ccccc3)C2)cc1 (stereo not drawn) | 35.1% | -24.3% (active) | 22.5% | 12.7% | 24.7% | 59.6% | 24.5%
C#C[C@@]1(O)[C@@H](CO)O[C@@H](n2cc(F)c3c(N)ncnc32)[C@@H]1O | -23.9% (active) | 1.49% (active) | 1.66% (active) | 2.03% (active) | 1.44% (active) | -27.2% (active) | 10.2%
O=C1NN(c2ccccc2)C(c2ccc(Cl)cc2)N2CCC[C@H]12 (stereo partly drawn) | 117% | 99.2% | 87.3% | 79.9% | 99.7% | 88.1% | 94.9%
COc1ccc2[nH]c(=O)c(/C=C/C(=O)/C=C/c3ccc(O)c(OC)c3)cc2c1 | -22.8% (active) | -30% (active) | -24.8% (active) | 13% | -86.7% (active) | -74% (active) | -45% (active)
COC(=O)/C=C1\SC(=Nc2ccc(F)cc2)N(CCc2c[nH]c3ccccc23)C1=O | 88.4% | 114% | 106% | 74.9% | 87.8% | 102% | 100%
COC(=O)/C=C1\SC(=Nc2ccc(C(F)(F)F)cc2)N(CCc2c[nH]c3ccccc23)C1=O | -21.8% (active) | -85.1% (active) | -76.1% (active) | -7.91% (active) | -63.4% (active) | -90.6% (active) | -62.8% (active)

SMILES | growth (BT-549 breast) | growth (MDA-MB-435 melanoma) | growth (SW-620 colon) | growth (MCF7 breast) | growth (HCT-116 colon) | growth (HCC-2998 colon) | growth (KM12 colon)
COc1ccc2nc(-c3ccc(Cl)cc3)cc(C(=O)N3N=C(c4ccc(N)cc4)CC3c3ccccc3)c2c1 (stereo not drawn) | 44% | 4.25% (active) | 36% | 11.9% | 34.8% | 70.3% | 18.7%
COc1cc(NC(=O)COc2cc(C)nc3ccc(OC)cc23)cc(OC)c1 | 85.5% | 100% | 99.7% | 86.8% | 90.2% | 101% | 96.8%
CC(=O)[C@@H]1CC[C@]2(C(=O)O)CC[C@]3(C)[C@H](CC[C@@H]4[C@@]5(C)Cc6c([nH]c7ccccc67)C(C)(C)[C@@H]5CC[C@]43C)[C@@H]12 | 71.9% | 81.2% | 54.5% | 38.6% | 43.5% | 80.5% | 42.2%
O=C(Nc1ccc2ncnc(Nc3cccc(C(F)(F)F)c3)c2c1)c1cccs1 | 71.8% | 63.3% | 27.7% | 32.2% | 38.3% | 62.8% | 49.6%
O=C(Nc1cc(Br)ccn1)c1cc2cc(Nc3nc(-c4ccccc4)nc4ccccc34)ccc2oc1=O | 103% | 116% | 104% | 91.1% | 98.5% | 92.7% | 102%
CC1CCN(CCCCCOc2ccc3oc4cc(Cl)ccc4c(=O)c3c2)CC1 | 81.8% | 3.73% (active) | 36.8% | 45.9% | 23.3% | 79.3% | 49.5%
O=C1Nc2ccc(Cl)cc2/C1=N/c1nc(-c2ccc(F)cc2)cs1 | 55.4% | 9.56% (active) | 27.7% | 12.5% | 28.4% | 42.2% | 28.2%
Nc1ccccc1NC(=O)c1ccc(CSc2nc(N3CCOCC3)c3cccn3n2)cc1 | 15.3% | -21.2% (active) | 9.25% (active) | 10.3% | 6.78% (active) | 17.6% | 16.6%
O=C(O)c1ccc(-n2cc(/C=N/Nc3ccc(Cl)cc3Cl)c(-c3ccccc3)n2)cc1 | 79.3% | 95.5% | 96.3% | 69.8% | 76.8% | 101% | 83.4%
COc1cc([C@H](C)c2ccc3ccccc3c2)cc(OC)c1OC | 39.1% | 0.308% (active) | 28.5% | 14.8% | 6.72% (active) | 26.5% | 19.6%
N#Cc1ccc(N2Cc3cc(Cl)ccc3OC3=C2C(=O)N(Cc2ccccc2)C3=O)cc1 | -50.5% (active) | -42.5% (active) | -75.8% (active) | -1.6% (active) | -82.7% (active) | 40.4% | 61.4%
CC1(C)[C@@H](O)CC[C@]2(C)[C@H]3CC[C@@H]4[C@H]5[C@H](c6cn(-c7ccccc7)nn6)CC[C@]5(CO)CC[C@@]4(C)[C@]3(C)CC[C@@H]12 | 80% | 93.9% | 94.3% | 52.8% | 94.4% | 110% | 88%
Nc1cccc(C(=O)Nc2ccc3c(O)c(N=Nc4ccc(N=Nc5ccc(S(=O)(=O)O)cc5)cc4)c(S(=O)(=O)O)cc3c2)c1 | 98.6% | 105% | 107% | 97.2% | 95% | 114% | 108%
N#Cc1nc(-c2ccccc2)oc1S(=O)(=O)NCC(c1ccc(Cl)cc1)N1CCCCC1 (stereo not drawn) | 77.6% | 64.3% | 26.5% | 35% | 27.3% | 107% | 80.6%
O=C(/C(=C\c1c(-c2ccccc2)[nH]c2ccccc12)S(=O)(=O)c1ccccc1)c1ccccc1 | 47.7% | 17.2% | 53% | 40.7% | 33% | 73.1% | 27%
OCCNc1nc(NCCO)nc(Nc2ccc(C3=NN(c4cc(Cl)cc(Cl)c4)C(c4ccc(C(F)(F)F)cc4)C3)cc2)n1 (stereo not drawn) | 60.8% | 42.1% | 60.1% | 10.7% | 32.7% | 45.1% | 26%
O=C(O)CCNC1CCCCC1 | 99.6% | 117% | 101% | 87.5% | 92.6% | 86.4% | 99.7%
